Structures can show the parent of a compound that is named as a salt.

The subject of this assay is Saccharomyces cerevisiae BY4741 SeMeCo community. As to the kind of experiment: z-score of prototroph abundance vs DMSO median; higher = larger share of this subpopulation than in DMSO controls. Conditions: 10 µM; 24 h; SM minimal medium; subpopulation (auxotrophy): Prototroph. On the procedure:
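Fluorescent four-plasmid SeMeCo (self-establishing metabolically cooperating S. cerevisiae BY4741 community; plasmids pH-mRuby2, pL-mWasabi, pU-eCFP, pM-TagRFP657) was grown 24 h in minimal SM medium with each Selleck FDA-approved drug at 10 µM in 384-well plates. Cells were fixed and imaged by high-content confocal microscopy. For each auxotrophic subpopulation (and the prototroph), a z-score gives the deviation from the DMSO vehicle-control population median.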
On to `CC(=O)C1C(=O)C=C(C)OC1=O` (stereo not given) [Sodium dehydroacetate], for which the “z-score of prototroph abundance” value is -1.07.

In the case of `CN[C@@H]1[C@H](O)[C@H](NC)[C@H]2O[C@@]3(O)C(=O)C[C@@H](C)O[C@H]3O[C@@H]2[C@H]1O` [Spectinomycin 2HCl], the “z-score of prototroph abundance” value was -0.2.

`CCOC(=O)c1ccc(N)cc1` [Benzocaine hydrochloride]: the “z-score of prototroph abundance” value was -0.32.

On to `CCCCOC(=O)c1ccc(O)cc1` [Butylparaben], for which the “z-score of prototroph abundance” value came out at 1.77.

`NC(=O)N/N=C/c1ccc([N+](=O)[O-])o1` [Nitrofural]: the “z-score of prototroph abundance” value is -0.16.

For `O=C1NCC2(CCN(CCc3ccccc3)CC2)O1` [Fenspiride HCl], the “z-score of prototroph abundance” value was -0.38.

On to `CN(C)C(=O)COC(=O)Cc1ccc(OC(=O)c2ccc(NC(=N)N)cc2)cc1` [Camostat Mesilate], for which the “z-score of prototroph abundance” value came to 0.66.

With `CC(C)(C)C(=O)C(Oc1ccc(Cl)cc1)n1ccnc1` (stereo not given) [Climbazole], the “z-score of prototroph abundance” value was -9.09.

In the case of `O=c1ccc2cc(O)c(O)cc2o1` [Esculetin], the “z-score of prototroph abundance” value came to 2.22.

Turning to `Cc1cc(CC(C)CC(C)(C)C)n(O)c(=O)c1` (stereo not given) [Piroctone Olamine], the “z-score of prototroph abundance” value is -16.9.

In the case of `C[C@@H]1[C@H](O)[C@@H](C)/C=C/C=C/C=C/C=C/C=C/C=C/C=C/[C@H](O[C@@H]2O[C@H](C)[C@@H](O)[C@H](N)[C@@H]2O)C[C@@H]2O[C@](O)(C[C@@H](O)C[C@@H](O)[C@H](O)CC[C@@H](O)C[C@@H](O)CC(=O)O[C@H]1C)C[C@H](O)[C@H]2C(=O)O` [Amphotericin B], the “z-score of prototroph abundance” value is -19.9.

`N[C@@H](C(=O)N[C@@H]1C(=O)N2C(C(=O)O)=C(Cl)CS[C@H]12)c1ccccc1` [Cefaclor]: the “z-score of prototroph abundance” value is -0.66.

For the compound `Cc1ccccc1OCC(O)CO` (stereo not given) [Mephenesin], the “z-score of prototroph abundance” value was 0.89.

Take `CC1=C(CC(=O)O)c2cc(F)ccc2/C1=C\c1ccc([S+](C)[O-])cc1` (stereo not given) [Sulindac]: the “z-score of prototroph abundance” value was 0.27.

`CCN1CCCC1CNC(=O)c1cc(S(N)(=O)=O)ccc1OC` (stereo not given) [Sulpiride]: the “z-score of prototroph abundance” value came to 0.51.

Take `CCCc1nc(C)c2c(=O)nc(-c3cc(S(=O)(=O)N4CCN(CC)CC4)ccc3OCC)[nH]n12` [Vardenafil HCl Trihydrate]: the “z-score of prototroph abundance” value is -0.75.

With `Oc1ccc(Cl)c2cccnc12` [Cloxiquine], the “z-score of prototroph abundance” value is -17.6.

Regarding `CCN(CC)CCNC(=O)c1cc(S(C)(=O)=O)ccc1OC` [Tiapride Hydrochloride], the “z-score of prototroph abundance” value is -1.37.

`CC1(C)CC[C@]2(C(=O)O)CC[C@]3(C)C(=CC[C@@H]4[C@@]5(C)CC[C@H](O)C(C)(C)[C@@H]5CC[C@]43C)[C@@H]2C1` [Oleanolic Acid]: the “z-score of prototroph abundance” value was -0.29.

Take `c1ccc(C2CN3CCSC3=N2)cc1` (stereo not given) [Tetramisole HCl]: the “z-score of prototroph abundance” value stood at 0.24.

Consider `COc1cccc2c1C(=O)c1c(O)c3c(c(O)c1C2=O)C[C@@](O)(C(=O)CO)C[C@@H]3O[C@H]1C[C@H](N)[C@@H](O)[C@H](C)O1` [Epirubicin HCl], for which the “z-score of prototroph abundance” value was -0.14.

In the case of `CCCCCCCCCCCCCCCC[N+](C)(C)C` [Cetrimonium Bromide (CTAB)], the “z-score of prototroph abundance” value was -15.6.

As for `COc1nc2ccc(Br)cc2cc1[C@@H](c1ccccc1)[C@@](O)(CCN(C)C)c1cccc2ccccc12` [Bedaquiline fumarate], the “z-score of prototroph abundance” value is -1.58.

Take `CC1(C)[C@H](C(=O)O)N2C(=O)C[C@H]2S1(=O)=O` [Sulbactam]: the “z-score of prototroph abundance” value is 0.75.

`CN(C)CCCN1c2ccccc2Sc2ccc(Cl)cc21` [Chlorpromazine HCl]: the “z-score of prototroph abundance” value is -0.29.

For `Nc1c(Br)cc(Br)cc1CN[C@H]1CC[C@H](O)CC1` [Ambroxol HCl], the “z-score of prototroph abundance” value was found to be 1.21.

Turning to `Clc1ccc(C(Cn2ccnc2)OCc2c(Cl)cccc2Cl)c(Cl)c1` (stereo not given) [Isoconazole nitrate], the “z-score of prototroph abundance” value is -7.83.

As for `CC[C@H]1OC(=O)[C@H](C)[C@@H](O[C@H]2C[C@@](C)(OC)[C@@H](O)[C@H](C)O2)[C@H](C)[C@@H](O[C@@H]2O[C@H](C)C[C@H](N(C)C)[C@H]2O)[C@](C)(O)C[C@@H](C)/C(=N\OCOCCOC)[C@H](C)[C@@H](O)[C@]1(C)O` [Roxithromycin], the “z-score of prototroph abundance” value was -0.63.

As for `N=C(N)NS(=O)(=O)c1ccc(N)cc1` [Sulfaguanidine], the “z-score of prototroph abundance” value stood at 1.31.

On to `CC1(C)S[C@@H]2[C@H](NC(=O)Cc3ccccc3)C(=O)N2[C@H]1C(=O)O` [Benzathine penicilline], for which the “z-score of prototroph abundance” value amounted to 0.52.

For the compound `Oc1c(Cl)cc(Cl)cc1Sc1cc(Cl)cc(Cl)c1O` [Bithionol], the “z-score of prototroph abundance” value was -1.81.

With `C[C@H]1NCc2cc(-c3ccc4c(=O)c(C(=O)O)cn(C5CC5)c4c3OC(F)F)ccc21` [Garenoxacin], the “z-score of prototroph abundance” value is -0.68.

As for `N#CC(c1ccc(Cl)cc1)c1c(Cl)cc(-n2ncc(=O)[nH]c2=O)cc1Cl` (stereo not given) [Diclazuril], the “z-score of prototroph abundance” value was found to be 1.02.

For `COc1cc(N)c(Cl)cc1C(=O)NC1CCN(CCCOc2ccc(F)cc2)CC1OC` (stereo not given) [Cisapride hydrate], the “z-score of prototroph abundance” value was -0.46.

Take `CCC(C)n1ncn(-c2ccc(N3CCN(c4ccc(OCC5COC(Cn6cncn6)(c6ccc(Cl)cc6Cl)O5)cc4)CC3)cc2)c1=O` (stereo not given) [Itraconazole]: the “z-score of prototroph abundance” value is -10.4.

Regarding `COC1C(O)CC(=O)OC(C)CC=CC=CC(OC2CCC(N(C)C)C(C)O2)C(C)CC(CC=O)C1OC1OC(C)C(OC2CC(C)(O)C(O)C(C)O2)C(N(C)C)C1O` (stereo not given) [Spiramycin], the “z-score of prototroph abundance” value is 0.08.

Regarding `NCc1ccccc1CC(=O)N[C@@H]1C(=O)N2C(C(=O)O)=C(CSc3nnnn3CC(=O)O)CS[C@H]12` [Ceforanide], the “z-score of prototroph abundance” value is -0.53.

For `Cc1onc(-c2ccccc2)c1C(=O)N[C@@H]1C(=O)N2[C@@H]1SC(C)(C)[C@@H]2C(=O)O` [Oxacillin sodium monohydrate], the “z-score of prototroph abundance” value is -0.42.

Turning to `Cc1c(C)c2c(c(C)c1O)CCC(C)(CCCC(C)CCCC(C)CCCC(C)C)O2` (stereo not given) [Vitamin E], the “z-score of prototroph abundance” value was determined as 0.82.

Regarding `COc1cc(O)c(C(=O)Nc2nc(C(=O)NCCN(C(C)C)C(C)C)cs2)cc1OC` [Acotiamide], the “z-score of prototroph abundance” value is -0.88.

For the origin of these results see the supplement of paper PMC8975748.
